An excerpt weighted towards active compounds, which were near 4% of everything screened.
p53null 32C tox: p53 null cell cytotoxicity, permissive temperature; H1299-neo p53 null cells, ATP luminescence, 24 h, 32C; Potency, µM (highest dose often 46.1 µM), for the others: at the top dose activity change, negative = cytotoxicity, usual class: cytotoxic; 55,000 tested, 0.62% active; AID 903;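 further: potency means the concentration at half of the fitted maximal effect; 0% = DMSO only and -100% = full killing by 100 µM tamoxifen; nearly all actives have a fitted effect of over 55% in size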
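H1299-neo (p53-null) cells, 600/well, were pre-incubated overnight at 37C, then exposed to compounds at up to 46 uM for 24 hr at 32C. Viability was measured as ATP content by luminescence, and AC50 values came from Hill fits.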
SKOV3 invasion: ovarian cancer metastasis inhibition, 3D TME model; SKOV3ip1-GFP adhesion/invasion on 3D omental model, fluorescence; Potency, µM (highest dose often 45.8 µM), for the others: at the top dose activity change, negative = inhibition, usual class: inhibitors; 46,000 tested, 0.1% active; AID 1963576;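 further: potency means the concentration at half of the fitted maximal effect; plate controls were DMSO wells for no effect and tomatine positive control wells for full effect; nearly all actives have a fitted effect of over 65% in size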
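qHTS, 4-pt dose (0.36-46 umol/L); SKOV3ip1-GFP, 1,200 cells/well, no FBS; primary omental fibroblast/mesothelial co-culture 48 h pre-grown; 2 h RT + 16 h 37 C; PBS wash, 4% PFA; GFP count 488/509 nm.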
p53null 39C kill: selectivity test: cytotoxicity in p53 null cells, nonpermissive temperature | 55,000 tested, 0.97% active | H1299 p53-null (neo) cells, 39C, ATPlite viability, 24 h | Potency, µM (series often up to 46.1 µM), for the others: at the top dose activity, negative = cell killing, actives largely listed as cytotoxic;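 further: potency means the concentration at half of the fitted maximal effect; 0% = DMSO only and -100% = full killing by 100 µM tamoxifen; nearly all actives have a fitted effect of over 50% in size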
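H1299 lung cancer cells, p53-null (H1299-neo) or expressing p53 A138V (H1299-p53A138V), were plated overnight at 37C, then exposed to compounds at up to 46 uM for 24 hr at 39C. Viability was read by ATP-based luminescence.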
NTMT1 inhibitor: NTMT1 methyltransferase inhibition | Q9BV86 | NTMT1 MTase-Glo SAH luminescence, purified enzyme | Potency, µM (top dose mostly 114 µM), for the others: at the top dose activity change, negative = inhibition, actives largely listed as inhibitors | 59,000 tested, 2.5% active | AID 1645870;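 further: potency means the concentration at half of the fitted maximal effect; plate controls were DMSO vehicle for no effect and no enzyme for full effect; nearly all actives have a fitted effect of over 65% in size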
Target sequence (Q9BV86 whole entry, looked up): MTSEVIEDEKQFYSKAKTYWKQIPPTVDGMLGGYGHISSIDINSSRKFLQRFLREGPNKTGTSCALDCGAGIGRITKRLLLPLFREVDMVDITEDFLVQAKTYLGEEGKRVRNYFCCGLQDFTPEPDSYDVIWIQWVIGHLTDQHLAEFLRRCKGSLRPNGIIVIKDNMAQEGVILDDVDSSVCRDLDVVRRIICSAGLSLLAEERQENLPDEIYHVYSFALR
GALC G270D act: raises human GALC G270D mutant activity in cells. Potency, µM (highest dose often 57.5 µM), most hits filed as activators. P54803. 45,000 tested, 0.1% active. 145M-Twi-hGALC-G270D cells (Twitcher mouse brain line with human GALC G270D), HMU-beta-Gal fluorescence, 48 h; further: potency means the concentration at half of the fitted maximal effect; 0% is about no effect; nearly all actives have a fitted effect of over 65% in size
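Brain-derived Twitcher mouse 145M-Twi cells stably expressing human GALC-G270D or wild-type GALC, treated live, then residual GALC activity read by fluorescence of HMU-b-Gal substrate (0.1 mM final) in citrate-phosphate buffer pH 5.2 with sodium taurocholate. Signal increase indicates enhancement.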
GPR32 ag: activates human resolvin D1 receptor GPR32. O75388. CHO-K1 GPR32 beta-arrestin PathHunter luminescence, 90 min; zero percent set by DMSO-only wells. activation, % at 76.9 µM. 48,000 tested, 2.5% active;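 active means activation of at least 60% and not above a set upper limit, about 1 call in 100 departs from these limits; inconclusive means activation of 40% to 60%, or above that upper limit; inactive means activation under 40%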; further: 0% is about no effect
Target sequence (O75388 whole entry, looked up): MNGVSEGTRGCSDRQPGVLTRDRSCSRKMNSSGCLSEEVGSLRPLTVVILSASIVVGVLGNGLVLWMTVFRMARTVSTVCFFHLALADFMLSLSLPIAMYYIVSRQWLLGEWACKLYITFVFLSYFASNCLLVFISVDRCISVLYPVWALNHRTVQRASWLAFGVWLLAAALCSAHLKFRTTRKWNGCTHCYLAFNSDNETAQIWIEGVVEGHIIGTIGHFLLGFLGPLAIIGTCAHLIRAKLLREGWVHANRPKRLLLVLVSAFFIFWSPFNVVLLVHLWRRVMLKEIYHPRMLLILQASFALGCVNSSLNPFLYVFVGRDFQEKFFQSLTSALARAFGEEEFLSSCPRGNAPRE
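Luminescent readout of beta-Gal complementation quantifies ligand-induced beta-arrestin association with GPR32 in CHO-K1 cells; 90 min compound incubation at 37 °C, detection 1 h at room temperature.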
* = called active by the depositor; i = inactive; ? = inconclusive; . = no result shown; ! = not active in a repeat; [ ] = remark or other dose. Unless noted, the call rests on the fitted dose curve; in most records, active means well fitted curve in the direction sought with a large enough effect; inconclusive means small, poorly fitted or top-dose-only effect, or another doubt; inactive means no such curve, though single readings can be large; an effect the other way counts as inactive or inconclusive.

SMILES	p53null 32C tox	SKOV3 invasion	p53null 39C kill	NTMT1 inhibitor	GALC G270D act	GPR32 ag
C/C=C/C=C/c1cc2c(C=O)c(O)c(CC=C(C)C)cc2o1	.	.	.	4%[57.5 µM]	.	.
Cc1ccc2ccc3cc(C(=O)Nc4ccc(C)c(F)c4)nc3c2[nH]1	-4%	-6%	?	-12%	i	60*
C=C(C(=O)OC)C1C(O)CC2(C)C(O)CCC(=O)C2C1O (stereo unspecified)	.	.	.	9%[57.5 µM]	.	.
COc1ccc(S(=O)(=O)N(C(C)=O)c2ccccc2/C=C/c2cc[n+]([O-])cc2)cc1	.	.	.	4%	.	.
Cc1ccc(/C=C/c2onc(C)c2S(=O)(=O)N2CCC(C(=O)N3CCC(N(C)C(C)C)CC3)CC2)cc1	-19%	?	16µM*	79µM*	i	-27
Cc1nn2cc(-c3ccc(OC(C)C)cc3)nc2s1	16µM*	3%	13µM*	?	i	-12
CC(C)=C/C=C\[C@H](C)[C@H]1CC[C@]2(C)C[C@@H]3C(C)=CC(=O)C3/C(CO)=C\C[C@@H]12 (stereo partly specified)	.	.	.	1%[29.8 µM]	.	.
CCN(CC)CCNC(=O)c1c(C)[nH]c(/C=C2\C(=O)Nc3ccc(Cl)cc32)c1C	.	.	.	25µM*	.	.
COc1cc(CCc2cc(NC(=O)c3ccc(N4CC(C)NC(C)C4)cc3)n[nH]2)cc(OC)c1 (stereo unspecified)	.	.	.	5%[57.5 µM]	.	.
CC(=O)N[C@H]1[C@H](O[C@H]2CC[C@@]3(C)C(CC[C@]4(C)C3CC=C3C5CC(C)(C)CC[C@]5(C(=O)O)C(O)C[C@]34C)C2(C)C)O[C@H](CO[C@@H]2O[C@H](C)[C@H](O)[C@H](O)[C@H]2O[C@@H]2OC[C@@H](O)[C@H](O)[C@H]2O)[C@@H](O)[C@@H]1O (stereo partly specified)	.	.	.	15%[12.6 µM]	.	.
COCCOc1cnc2ccn([C@H](C)c3nnc4c(F)cc(-c5cnn(C)c5)cn34)c(=O)c2c1	.	.	.	2%[57.5 µM]	.	.
CC1CCN(S(=O)(=O)c2ccc3c(c2)N(CC(=O)N2CCN(c4ccccc4)CC2)C(=O)CO3)CC1	8%	i	-14%	89µM*	i	-5
CC(C)c1ccccc1-c1nc2c(c(NCc3ccc(-c4cccnc4)cc3)n1)CNC2	.	.	.	-9%	.	.
CC(C)c1ccc2oc3nc(N)c(C(=O)O)cc3c(=O)c2c1	.	8%	.	32µM*	i	104*
COC(=O)c1ccc2c(c1)S(=O)(=O)N=C2Sc1cc(C)ccc1C	.	.	.	1%	.	.
C[C@@H]1O[C@@H](O[C@H]2[C@H](OC(=O)[C@]34CCC(C)(C)C[C@H]3C3=CCC5[C@@]6(C)CC[C@H](O[C@@H]7O[C@H](CO[C@@H]8OC[C@H](O)[C@H](O)[C@H]8O[C@@H]8OC[C@@H](O)[C@H](O)[C@H]8O)[C@@H](O)[C@H](O)[C@H]7O)C(C)(C)C6CC[C@@]5(C)[C@]3(C)C[C@H]4O)O[C@H](CO)[C@@H](O)[C@@H]2O)[C@H](O[C@@H]2O[C@H](CO)[C@@H](O)[C@H](O)[C@H]2O)[C@H](O)[C@H]1O[C@@H]1OC[C@@H](O)[C@H](O[C@@H]2OC[C@@H](O)[C@H](O)[C@H]2O)[C@H]1O (stereo partly specified)	.	.	.	9%[6.45 µM]	.	.
CCOc1ccccc1N1CC(c2nc3ccccc3n2CCCOc2ccc(OC)cc2)CC1=O (stereo unspecified)	-16%	7%	?	0%	i	1
O=c1cc(-c2ccccc2)c2ccc3c(c2o1)CN(Cc1ccccc1)CO3	15%	-1%	-2%	-10%	i	-13
CCCS(=O)(=O)c1ncc(Cl)c(C(=O)Nc2c(C(=O)Nc3ccccc3)oc3ccccc23)n1	-29%	-12%	16µM*	-3%	i	41
Cc1ccc(-n2ncc(C(=O)N3CCN(c4cccc(C)c4C)CC3)c2C2CCNCC2)c(C)c1	11%	?	-10%	79µM*	i	23
CCCn1c(C)nc2c(NCCN(CC)CC)nc(C)nc21	.	.	.	6%	.	.
CCN(c1ccccc1)S(=O)(=O)c1ccc2[nH]cc(C(=O)NCc3ccc(C)cc3)c(=O)c2c1	0%	-7%	28%	5%	i	63*
CCC(C)C(=O)Oc1cc(C)ccc1C1(COC(=O)C(C)C)CO1 (stereo unspecified)	.	.	.	21%[29.8 µM]	.	.
O=C(CC(Nc1ccc(Cl)cc1)C(=O)O)c1ccccc1 (stereo unspecified)	?	.	14µM*	.	.	.
Cc1ccc(-n2ncc3c(N4CCN(C)CC4)ncnc32)cc1	?	-2%	19%	-1%	i	45
SMILES	p53null 32C tox	SKOV3 invasion	p53null 39C kill	NTMT1 inhibitor	GALC G270D act	GPR32 ag
C=C(C)[C@@H]1CC[C@](C)(O)[C@@H](OC(=O)c2ccccc2)C1	.	.	.	-9%[57.5 µM]	.	.
COc1ccc(C(OC2OC(CO)C(O)C(O)C2O)C(C)O)cc1 (stereo unspecified)	.	.	.	16%[29.8 µM]	.	.
Oc1cccc(-c2c3nc(c(-c4cccc(O)c4)c4ccc([nH]4)c(-c4cccc(O)c4)c4nc(c(-c5cccc(O)c5)c5ccc2[nH]5)CC4)C=C3)c1	.	.	.	22µM*	i	-15
CCOc1ccc(NC(=O)c2ccc(N)cc2)cc1	11µM*	.	?	.	.	.
Clc1ccccc1CSc1nc2ncc(Br)cc2[nH]1	.	.	.	-7%[57.5 µM]	.	.
CCS(=O)(=O)c1ncc(Cl)c(C(=O)NCc2ccccc2)n1	?	10µM*	-15%	-2%	i	-13
OCCCn1c(-c2ccc(F)cc2)csc1=Nc1ccc(F)cc1	-4%[9.22 µM]	i	1%	-1%	i	-8
COc1ccc(NC(=O)CCCN2C(=O)C(c3ccccc3)Oc3cccnc32)cc1OC (stereo unspecified)	-9%	-12%	-7%	2%	i	76*
COc1cc(N)c(Cl)cc1C(=O)NC1CCN(CCCOc2ccc(F)cc2)CC1OC (stereo unspecified)	.	.	.	-13%[57.5 µM]	i	64*
COc1ccc(N2CCN(CC(O)COc3ccc(C)cc3C)CC2)cc1 (stereo unspecified)	-10%	11%	-4%	-13%	i	67*
Cc1cn2c(=O)cc(COC(=O)c3cccc(NC(=O)c4ccc(C(C)(C)C)cc4)c3)nc2s1	2.5µM*	i	0.79µM*	3%	i	-8
CC1CCN(c2nc(-c3ccc(C(C)(C)C)cc3)nc3ccccc23)CC1	13µM*	-5%	13µM*	7%	i	4
Cc1cccc(NS(=O)(=O)c2ccc3nc(-c4ccccc4)[nH]c3c2)c1C	?	i	11µM*	3%	i	86*
Cc1nn(C(C)C(=O)NC2CCC(C)CC2)c(=O)c2c1sc1ccccc12 (stereo unspecified)	?	i	20µM*	-4%	i	-16
C=C1C(=O)O[C@H]2C3=C(C)CCC[C@]3(C)C(=O)C[C@@H]12	.	.	.	2%[57.5 µM]	.	.
CC(C)(C[C@@](O)(Cc1cc2ccncc2[nH]1)C(F)(F)F)c1cc(F)ccc1O	.	.	.	-1%[57.5 µM]	.	.
C=C1CCC2C(C)(C)CC(=O)CC2(C)C1CCC(C)CCO (stereo unspecified)	.	.	.	10%[57.5 µM]	.	.
